# Laboratory results taken from the supplement of paper PMC8728848.
# The full list was thinned out, with the strongest signals kept by preference.
# B1: Cohesin-mDCIR (Macaca mulatta) (protein)
# chain: GLDDLDAVRIKVDTVNAKPGDTVRIPVRFSGIPSKGIANCDFVYSYDPNVLEIIEIEPGDIIVDPNPDKSFDTAVYPDRKIIVFLFAEDSGTGAYAITKDGVFATIVAKVKEGAPNGLSVIKFVEVGGFANNDLVEQKTQFFDGGVNVGDTTEPATPTTPVTTPTTTDDLDAASFQKYSQLLEKMTTKDLVHTTLECVKKNMTTEETAWSCCPKNWKPFSSNCYFISTESASWQKSEKDCARMEAHLLVINTREEQDFIFQNLQEESAYFVGLSDPEGQRHWQWVDRTPYNESSTFWHPHEPSDPDERCVVLNFRKTPKRWGWNDVHCIVHQRSVCEMMKIHLHHHHHH
# Legend:
# Experiment in all cases: glycan array binding signal (z-score within array); higher = stronger binding
# Details in all cases: glycan notation: IUPAC condensed, linker removed
# [1] = molecular target: Fuc(a1-2)Gal(b1-3)GlcNAc6S
# Procedure, shortened: (§1)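 Glycan array data came from 3228 arrays in the Consortium for Functional Glycomics database, and only arrays with an available protein sequence were kept. Glycan names were put into IUPAC-condensed notation, and columns mapping to the same glycan were averaged. The binding signal is a within-array Z-score, averaged across arrays of one protein sequence run at different concentrations or buffers and across linkers. A negative Z-score can be read as non-binding.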
# [2] = molecular target: Fuc(a1-2)Gal(b1-3)[Fuc(a1-4)]GlcNAc(b1-3)[Fuc(a1-3)[Gal(b1-4)]GlcNAc(b1-6)]Gal(b1-4)Glc
# Procedure, shortened: as §1
# [3] = molecular target: Fuc(a1-2)Gal(b1-4)GlcNAc(b1-6)GalNAc
# Procedure, shortened: as §1
# [4] = molecular target: Fuc(a1-2)Gal(b1-4)[Fuc(a1-3)]GlcNAc
# Procedure, shortened: as §1
# [5] = molecular target: Fuc(a1-2)[Gal(a1-3)]Gal(b1-3)GlcNAc
# Procedure, shortened: as §1
# [6] = molecular target: Fuc(a1-2)[Gal(a1-3)]Gal(b1-3)GlcNAc(b1-3)GalNAc
# Procedure, shortened: as §1
# [7] = molecular target: Fuc(a1-2)[Gal(a1-3)]Gal(b1-4)GlcNAc
# Procedure, shortened: as §1
# [8] = molecular target: Fuc(a1-2)[GalNAc(a1-3)]Gal(b1-4)GlcNAc(b1-2)Man
# Procedure, shortened: as §1
# [9] = molecular target: Fuc(a1-2)[GalNAc(a1-3)]Gal(b1-4)GlcNAc(b1-3)GalNAc
# Procedure, shortened: as §1
# [10] = molecular target: Fuc(a1-2)[GalNAc(a1-3)]Gal(b1-4)GlcNAc(b1-6)GalNAc
# Procedure, shortened: as §1
# [11] = molecular target: Fuc(a1-2)[GalNAc(b1-3)]Gal
# Procedure, shortened: as §1
# [12] = molecular target: Fuc(a1-3)[Gal(b1-4)]GlcNAc(b1-2)Man
# Procedure, shortened: as §1
# Gal(a1-3)Gal(b1-3)GlcNAc = molecular target: Gal(a1-3)Gal(b1-3)GlcNAc
# Procedure, shortened: as §1
# [13] = molecular target: Gal(a1-3)Gal(b1-3)GlcNAc(b1-2)Man(a1-3)[Gal(a1-3)Gal(b1-3)GlcNAc(b1-2)Man(a1-6)]Man(b1-4)GlcNAc(b1-4)GlcNAc
# Procedure, shortened: as §1
# [14] = molecular target: Gal(a1-3)Gal(b1-4)GlcNAc(b1-6)GalNAc
# Procedure, shortened: as §1
# [15] = molecular target: Gal(b1-3)GlcNAc(a1-6)Gal(b1-4)GlcNAc
# Procedure, shortened: as §1
# [16] = molecular target: Gal(b1-3)GlcNAc(b1-3)Gal(b1-4)Glc
# Procedure, shortened: as §1
# [17] = molecular target: Gal(b1-3)GlcNAc(b1-6)GalNAc
# Procedure, shortened: as §1
# [18] = molecular target: Gal(b1-3)[Fuc(a1-4)]GlcNAc(b1-3)Gal(b1-3)[Fuc(a1-4)]GlcNAc
# Procedure, shortened: as §1
# [19] = molecular target: Gal(b1-3)[Neu5Ac(a2-6)]GlcNAc(b1-4)Gal(b1-4)Glc
# Procedure, shortened: as §1
# [20] = molecular target: Gal(b1-4)GalNAc(b1-3)[Fuc(a1-2)]Gal(b1-4)GlcNAc
# Procedure, shortened: as §1
# [21] = molecular target: Gal(b1-4)GlcNAc(b1-2)[Gal(b1-4)GlcNAc(b1-6)]Man(a1-6)[GlcNAc(b1-4)][Gal(b1-4)GlcNAc(b1-2)[Gal(b1-4)GlcNAc(b1-4)]Man(a1-3)]Man(b1-4)GlcNAc(b1-4)[Fuc(a1-6)]GlcNAc
# Procedure, shortened: as §1
# [22] = molecular target: Gal(b1-4)GlcNAc(b1-3)Gal(b1-4)GlcNAc(b1-2)Man(a1-3)[Gal(b1-4)GlcNAc(b1-3)Gal(b1-4)GlcNAc(b1-2)Man(a1-6)]Man(b1-4)GlcNAc(b1-4)GlcNAc
# Procedure, shortened: as §1
# Gal3S(b1-4)Glc = molecular target: Gal3S(b1-4)Glc
# Procedure, shortened: as §1
# [23] = molecular target: Gal3S(b1-4)[Fuc(a1-3)]GlcNAc6S
# Procedure, shortened: as §1
# Gal6S(b1-4)GlcNAc6S = molecular target: Gal6S(b1-4)GlcNAc6S
# Procedure, shortened: as §1
# GalNAc(a1-3)Gal = molecular target: GalNAc(a1-3)Gal
# Procedure, shortened: as §1
# GalNAc(b1-3)Gal = molecular target: GalNAc(b1-3)Gal
# Procedure, shortened: as §1
# [24] = molecular target: GalNAc(b1-3)Gal(a1-4)Gal(b1-4)GlcNAc
# Procedure, shortened: as §1
# [25] = molecular target: GalNAc(b1-3)Gal(a1-4)Gal(b1-4)GlcNAc(b1-3)Gal(b1-4)Glc
# Procedure, shortened: as §1
# [26] = molecular target: GalNAc(b1-3)Gal(a1-6)Gal(b1-4)Glc
# Procedure, shortened: as §1
# GalNAc3S(b1-4)GlcNAc = molecular target: GalNAc3S(b1-4)GlcNAc
# Procedure, shortened: as §1
# [27] = molecular target: GlcNAc(a1-4)Gal(b1-3)GlcNAc
# Procedure, shortened: as §1
# [28] = molecular target: GlcNAc(a1-4)Gal(b1-4)GlcNAc(b1-3)Gal(b1-4)GlcNAc
# Procedure, shortened: as §1
# [29] = molecular target: GlcNAc(b1-2)Man(a1-3)[GlcNAc(b1-2)Man(a1-6)]Man(b1-4)GlcNAc(b1-4)GlcNAc
# Procedure, shortened: as §1
# GlcNAc(b1-3)Gal = molecular target: GlcNAc(b1-3)Gal
# Procedure, shortened: as §1
# GlcNAc(b1-6)GalNAc = molecular target: GlcNAc(b1-6)GalNAc
# Procedure, shortened: as §1
# [30] = molecular target: Man(a1-2)Man(a1-3)[Man(a1-2)Man(a1-6)]Man(a1-6)[Man(a1-2)Man(a1-2)Man(a1-3)]Man
# Procedure, shortened: as §1
# [31] = molecular target: Man(a1-3)[Man(a1-6)]Man(a1-6)[Man(a1-3)]Man(b1-4)GlcNAc(b1-4)GlcNAc
# Procedure, shortened: as §1
# [32] = molecular target: Neu5Ac(a2-3)Gal(b1-3)GalNAc(b1-3)Gal(a1-4)Gal(b1-4)Glc
# Procedure, shortened: as §1
# [33] = molecular target: Neu5Ac(a2-3)Gal(b1-3)[Fuc(a1-4)]GlcNAc(b1-3)Gal(b1-3)[Fuc(a1-4)]GlcNAc
# Procedure, shortened: as §1
# Neu5Ac(a2-3)Gal(b1-4)Glc = molecular target: Neu5Ac(a2-3)Gal(b1-4)Glc
# Procedure, shortened: as §1
# [34] = molecular target: Neu5Ac(a2-3)Gal(b1-4)GlcNAc(b1-2)Man(a1-3)[Neu5Ac(a2-3)Gal(b1-4)GlcNAc(b1-2)Man(a1-6)]Man(b1-4)GlcNAc(b1-4)[Fuc(a1-6)]GlcNAc
# Procedure, shortened: as §1
# [35] = molecular target: Neu5Ac(a2-3)Gal(b1-4)GlcNAc(b1-3)Gal
# Procedure, shortened: as §1
# [36] = molecular target: Neu5Ac(a2-3)Gal(b1-4)GlcNAc(b1-3)Gal(b1-4)GlcNAc
# Procedure, shortened: as §1
# [37] = molecular target: Neu5Ac(a2-3)Gal(b1-4)[Fuc(a1-3)]GlcNAc(b1-6)[Neu5Ac(a2-3)Gal(b1-3)]GalNAc
# Procedure, shortened: as §1
# [38] = molecular target: Neu5Ac(a2-6)Gal(b1-4)GlcNAc(b1-2)[Neu5Ac(a2-6)Gal(b1-4)GlcNAc(b1-4)]Man(a1-3)[GlcNAc(b1-4)][Neu5Ac(a2-6)Gal(b1-4)GlcNAc(b1-4)Man(a1-6)]Man(b1-4)GlcNAc(b1-4)GlcNAc
# Procedure, shortened: as §1
# [39] = molecular target: Neu5Ac(a2-8)Neu5Ac(a2-8)Neu5Ac(a2-3)[GalNAc(b1-4)]Gal(b1-4)Glc
# Procedure, shortened: as §1
# Neu5Ac(b2-6)GalNAc = molecular target: Neu5Ac(b2-6)GalNAc
# Procedure, shortened: as §1
binder,measurement,setting,value
B1,glycan array binding signal (z-score),[1],-0.407
same,glycan array binding signal (z-score),[2],-0.151
same,glycan array binding signal (z-score),[3],0.7
same,glycan array binding signal (z-score),[4],0.229
same,glycan array binding signal (z-score),[5],3.96
same,glycan array binding signal (z-score),[6],-0.241
same,glycan array binding signal (z-score),[7],-0.349
same,glycan array binding signal (z-score),[8],-0.101
same,glycan array binding signal (z-score),[9],-0.338
same,glycan array binding signal (z-score),[10],5.37
same,glycan array binding signal (z-score),[11],3.27
same,glycan array binding signal (z-score),[12],-0.274
same,glycan array binding signal (z-score),Gal(a1-3)Gal(b1-3)GlcNAc,8.73
same,glycan array binding signal (z-score),[13],-0.246
same,glycan array binding signal (z-score),[14],6.42
same,glycan array binding signal (z-score),[15],-0.186
same,glycan array binding signal (z-score),[16],-0.363
same,glycan array binding signal (z-score),[17],3.16
same,glycan array binding signal (z-score),[18],4.89
same,glycan array binding signal (z-score),[19],-0.388
same,glycan array binding signal (z-score),[20],-0.103
same,glycan array binding signal (z-score),[21],-0.425
same,glycan array binding signal (z-score),[22],4.39
same,glycan array binding signal (z-score),Gal3S(b1-4)Glc,5.11
same,glycan array binding signal (z-score),[23],1.55
same,glycan array binding signal (z-score),Gal6S(b1-4)GlcNAc6S,0.096
same,glycan array binding signal (z-score),GalNAc(a1-3)Gal,0.417
same,glycan array binding signal (z-score),GalNAc(b1-3)Gal,2.45
same,glycan array binding signal (z-score),[24],1.26
same,glycan array binding signal (z-score),[25],0.862
same,glycan array binding signal (z-score),[26],2.77
same,glycan array binding signal (z-score),GalNAc3S(b1-4)GlcNAc,-0.436
same,glycan array binding signal (z-score),[27],-0.401
same,glycan array binding signal (z-score),[28],-0.366
same,glycan array binding signal (z-score),[29],-0.313
same,glycan array binding signal (z-score),GlcNAc(b1-3)Gal,-0.352
same,glycan array binding signal (z-score),GlcNAc(b1-6)GalNAc,1.02
same,glycan array binding signal (z-score),[30],-0.438
same,glycan array binding signal (z-score),[31],-0.439
same,glycan array binding signal (z-score),[32],-0.388
same,glycan array binding signal (z-score),[33],-0.418
same,glycan array binding signal (z-score),Neu5Ac(a2-3)Gal(b1-4)Glc,-0.444
same,glycan array binding signal (z-score),[34],-0.364
same,glycan array binding signal (z-score),[35],-0.377
same,glycan array binding signal (z-score),[36],-0.175
same,glycan array binding signal (z-score),[37],-0.363
same,glycan array binding signal (z-score),[38],-0.257
same,glycan array binding signal (z-score),[39],0.263
same,glycan array binding signal (z-score),Neu5Ac(b2-6)GalNAc,-0.406
